# This excerpt belongs to a sample that is enriched for hits.
# FECH block: blocks human mitochondrial ferrochelatase activity; 20,000 tested, 3.3% active; purified FECH, Ni-mesoporphyrin absorbance 550 nm; P22830; calls only at 10 µM (by protocol);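 active = enzyme reaction rate more than 3 SD below the solvent-only control wells on the same plate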;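 also: lower slope than DMSO wells means FECH inhibition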
# Target sequence (P22830 whole entry, looked up): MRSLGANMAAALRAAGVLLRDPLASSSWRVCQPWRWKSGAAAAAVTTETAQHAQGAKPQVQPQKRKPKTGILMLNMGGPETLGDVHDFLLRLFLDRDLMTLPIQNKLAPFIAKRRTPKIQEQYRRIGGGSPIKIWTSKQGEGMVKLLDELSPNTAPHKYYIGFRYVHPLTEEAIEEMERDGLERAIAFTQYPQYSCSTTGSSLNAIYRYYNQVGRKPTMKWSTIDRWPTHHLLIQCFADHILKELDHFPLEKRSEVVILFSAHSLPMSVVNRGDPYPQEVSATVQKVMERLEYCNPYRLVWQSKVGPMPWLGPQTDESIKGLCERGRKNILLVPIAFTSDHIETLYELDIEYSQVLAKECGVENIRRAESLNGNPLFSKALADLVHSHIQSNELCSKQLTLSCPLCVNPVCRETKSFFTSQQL
# An asterisk follows results filed as active; i = inactive; + = active, no number.
SMILES,FECH block
Cc1cccc(NC(=O)Nc2ccc(Sc3c(C)c(C)nc4ncnn34)cc2)c1,i
COc1cccc(-c2ncc(CNC(=O)c3cn[nH]n3)s2)c1,i
CN1CCC(N(C)CC(=O)N2CCC(Cc3cccc(C(N)=O)c3)C2)CC1 (configuration not stated),i
Cc1ccc(-c2nc3cccnc3n2CCCNS(=O)(=O)N(C)C)cc1,i
Cc1cccc(NC(=O)CSCc2nc(-c3ccccc3)no2)c1C,i
COCc1cc(CN(C)c2ncnc3[nH]ccc23)[nH]n1,i
Cc1ccc(S(=O)(=O)Nc2ccc(Oc3c(C)nc4nc[nH]n4c3=O)cc2)cc1,i
COc1ccc(Nc2nc(N3CCC(C)CC3)nc3c2cnn3-c2ccccc2)cc1,+
CCc1nc(C)c(C(=O)NCCc2cccc(C(F)(F)F)c2)o1,i
O=C(CN1c2ccc(F)cc2-c2ccccc2S1(=O)=O)NC(c1ccccc1)c1ccccc1,i
Cc1cc2cc(C(=O)NCC3CN(S(C)(=O)=O)CCO3)ccc2o1 (configuration not stated),i
CCCN(c1nc2nc(C)cc(C)n2n1)S(=O)(=O)c1ccccc1,i
CN(Cc1ccsc1)C(=O)c1cccc2c(=O)c3ccccc3[nH]c12,i
Cc1cccc(OCCN2CCCN(C(=O)c3ccco3)CC2)c1C,i
CCn1c(C(=O)N2CCC(C(=O)NCCc3ccc(S(N)(=O)=O)cc3)CC2)cc2sccc21,i
Cc1ccc(CN2CCN(CC(=O)Nc3ccc(C)cc3)S2(=O)=O)cc1,i
Cc1ccc(NC(=O)CN2CCN(Cc3cc(C)ccc3C)S2(=O)=O)cc1,i
Cc1cccc(NC(=O)CN2CCCN(Cc3ccc(Cl)cc3)S2(=O)=O)c1,i
Cc1cccc(NCc2nc3nc4c(c(=O)n3[nH]2)CCC4)c1,+
CCOCCCNC(=O)CN1c2ccc(CC)cc2-c2ccccc2S1(=O)=O,+
Cc1nc2nc(-c3ccccc3)nn2c(Sc2ccccc2NC(=O)c2ccccc2)c1C,i
CCCc1c(C)nc2ncnn2c1Sc1ccc(NC(=O)c2ccccc2OC)cc1,i
CCC(=O)Nc1nc2n(n1)C(c1ccc(Cl)cc1)C=C(c1ccccc1)N2 (configuration not stated),i
Cc1ccc(-n2ncc3c(-n4nc(C)cc4NC(=O)CCC4CCCC4)ncnc32)c(C)c1,i
NS(=O)(=O)c1ccc(NC(=O)CN2C(=O)c3ccccc3S2(=O)=O)cc1,i
SMILES,FECH block
CC(=O)Nc1ccnn1CC1=CCCN(C2C=CCCC2)C1 (configuration not stated),i
Cc1cc(NC(=O)c2ccccc2)n(-c2ncnc3c2cnn3-c2ccc(F)cc2)n1,i
CC(C)c1cc(C(=O)Nc2ccnn2Cc2cccc(Cl)c2)on1,i
COc1ccc(NC(=O)Cn2c(C(=O)OC(C)C)cc3ccsc32)cc1,i
O=C(CSc1cc(N2CCCCC2)ncn1)NC1CCCC1,+
NC(=O)c1cccc(CC2CCN(C(=O)CCN3CCc4ccccc43)C2)c1 (configuration not stated),i
Cc1ccc(NC(=O)C(=O)N2CCn3cncc3C2)cc1,i
Cc1cccc(NCc2cc(=O)n3[nH]c(NCc4ccc(F)cc4)nc3n2)c1,i
COc1ccc2c(c1)CC(C(=O)N(C)Cc1ccco1)CO2 (configuration not stated),i
COc1cc2c(cc1-c1nccn1-c1ccc3nc(CO)[nH]c3c1)CCC2,i
COC(=O)CNC(=O)NCCn1c(-c2ccccc2)nc2cccnc21,+
CCN1C(SCC(=O)Nc2ccc3c(c2)OCCO3)=NS(=O)(=O)c2ccccc21,i
CCc1ccc(S(=O)(=O)NCc2nc3cccnc3n2Cc2ccccc2OC)cc1,i
CCn1nc(-c2ccccc2)c(-c2ccccc2)c(C(=O)Nc2ccc(S(N)(=O)=O)cc2)c1=O,+
COc1ccc(OC)c(S(=O)(=O)NCCn2c(-c3ccc(C)cc3)nc3cccnc32)c1,i
COc1ccc(Nc2cc(C)nc(Nc3ccc(NC(=O)c4cc(C)cc(C)c4)cc3)n2)cc1,i
CCOC(=O)C1CCN(S(=O)(=O)c2cc(N3C(=O)CCS3(=O)=O)ccc2C)CC1,i
CCN1C(SCC(=O)Nc2cc(Cl)ccc2C)=NS(=O)(=O)c2ccccc21,i
C=CCNc1ccccc1C(=O)N(C)Cc1csc(C(C)C)n1,i
COc1ccc(NCc2cc(=O)n3[nH]c(NCc4ccc(F)cc4)nc3n2)c(OC)c1,i
CCC(=O)Nc1ccccc1-c1nnc(SCC(=O)Nc2cc(C)cc(C)c2)[nH]c1=O,+
Cc1nc(CN2CCN(C(=O)c3cnn(Cc4ccccc4)c3)CC2)no1,+
COc1cccc(NC(=O)NCC2CCCN(C3CCOCC3)C2)c1 (configuration not stated),i
CCOc1ccc(NC(=O)CN2CCN(Cc3ccc(F)cc3)S2(=O)=O)cc1,i
CCOCCCNc1nc(Nc2ccccc2)c2cnn(-c3ccccc3)c2n1,i
SMILES,FECH block
COC(=O)c1ccccc1NS(=O)(=O)c1cc(N2C(=O)CCS2(=O)=O)ccc1OC,i
CCCN(c1nc2nc(C)cc(C)n2n1)S(=O)(=O)c1ccc(C)cc1,+
COc1ccc(Nc2nc(N3CCCCC3)nc3c2cnn3-c2ccccc2)cc1,i
O=C(NC1CCCCC1)c1nc[nH]c1C(=O)NCc1cccc(C(F)(F)F)c1,+
C=C(C)CN(C)C(=O)c1ccc2nc(C)c(C)nc2c1,i
O=C(Nc1nc2n(n1)C(c1c(F)cccc1Cl)C=C(c1ccccc1)N2)c1ccco1 (configuration not stated),i
Cc1cccc2[nH]c(C3CCCN(Cc4cc5n(n4)CCCNC5)C3)nc12 (configuration not stated),i
Cc1cc(F)ccc1NC(=O)CNC(=O)c1c(C)nc2sccn12,i
CCC(NC(=O)c1ccccc1-n1cncn1)c1ccnn1C (configuration not stated),i
COc1ccc(Cl)cc1S(=O)(=O)NCCn1c(-c2ccc(C)cc2)nc2cccnc21,+
CCc1cccc(NC(=O)CN2CCCN(Cc3ccc(OC)cc3)S2(=O)=O)c1,i
CCOc1ccc(NC(=O)Nc2ccc(Sc3c(CC)c(C)nc4ncnn34)cc2)cc1,i
O=C(CCn1cncn1)N1CC[C@@H](c2ccc3c(c2)OCO3)[C@H](O)C1,i
COc1ccc(C(=O)Nc2ccccc2Sc2c(C)c(C)nc3ncnn23)cc1,+
CCCc1nc(CN(CC)C(=O)C2CCc3ccccc3C2)no1 (configuration not stated),i
CCCn1c(CNS(=O)(=O)c2ccc(CC(C)C)cc2)nc2cccnc21,+
O=C(CN1CCCN(Cc2cccc(F)c2)S1(=O)=O)Nc1ccc(F)c(Cl)c1,i
COc1ccccc1CNC(=O)c1nc[nH]c1C(=O)NCc1ccccc1OC,+
Cc1cc(N(C)C)nc(Nc2ccc(NC(=O)c3ccc(I)cc3)cc2)n1,i
CC(C)OCCCNC(=O)CN1c2ccc(Br)cc2-c2ccccc2S1(=O)=O,+
COc1ccc(NC(=O)NCCc2nc3cccnc3n2-c2ccccc2)cc1OC,i
CCN1C(SCC(=O)NCc2ccc(C)cc2)=NS(=O)(=O)c2ccccc21,+

# Compound activity as filed in PubChem.
